Data reported in PubChem BioAssay (Tox21).
Inconclusive results are not listed. Calls of active or inactive are those of the source. Unless noted, calls come from the whole dose curve; as a rule, active = well fitted curve in the direction sought with a large enough effect in the repeat runs; inconclusive = weak or mixed curves; inactive = no such curve, though single readings can be large; an effect the other way counts as inactive or inconclusive.

Assays:
[1] = qHTS assay to identify aromatase inhibitors - cell viability counter screen (AID 743084);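 note: cells stimulated with testosterone during compound exposure; nearly all actives have a fitted effect of over 55% in size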; note: potency is the fitted concentration of half-maximal effect
[2] = qHTS assay for small molecule activators of the heat shock response signaling pathway - cell viability counter screen (AID 743209); note: nearly all actives have a fitted effect of over 50% in size; note: potency is the fitted concentration of half-maximal effect
In short: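 HSE-bla HeLa cells plated overnight, then exposed to Tox21 compounds (23 nL in DMSO) for 5 h at 37 C. After the bla reporter read, CellTiter-Glo was added in the same wells and luminescence read after 30 min at room temperature.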

[3] = target: Aryl hydrocarbon receptor (Homo sapiens) (UniProt P35869); assay: qHTS assay to identify small molecule that activate the aryl hydrocarbon receptor (AhR) signaling pathway (AID 743085); note: nearly all actives have a fitted effect of over 15% in size; note: potency is the fitted concentration of half-maximal effect;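 for activation: HG2L7.5c1 human HepG2 liver cells with stably integrated DRE-driven firefly reporter; series mostly up to about 70 µM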
In short: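 A multiplexed format paired cell viability (CellTiter-Fluor fluorescence) with AhR-dependent luciferase output (ONE-Glo luminescence) in the same wells of HepG2 DRE-luc cells after 24 h compound exposure at 37C.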

[4] = target: Peroxisome proliferator-activated receptor gamma (Homo sapiens) (UniProt P37231); assay: qHTS assay to identify small molecule agonists of the peroxisome proliferator-activated receptor gamma (PPARg) signaling pathway (AID 743094; active = well fitted activation curve with a large enough effect in the signal ratio in the repeat runs, not every such curve was filed as active; the % refers to the signal ratio; note: potency is the fitted concentration of half-maximal effect)
In short: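 GeneBLAzer PPARg UAS-bla HEK293H cells were plated, rested 5 h, then exposed to compounds for 17 h at 37C. Beta-lactamase activity was read by LiveBLAzer B/G FRET substrate fluorescence after 1 h at room temperature.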

[5] = qHTS assay to identify small molecule antagonists of the peroxisome proliferator-activated receptor gamma (PPARg) signaling pathway - cell viability counter screen (AID 743194); note: nearly all actives have a fitted effect of over 55% in size; note: potency is the fitted concentration of half-maximal effect
In short: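 Viability was measured as CellTiter-Glo luminescence in GeneBLAzer PPARg UAS-bla HEK293H cells. These cells had been exposed 17 h at 37 C to compounds together with rosiglitazone at 50 nM final, with the beta-lactamase readout taken in the same wells.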

[6] = qHTS assay for small molecule agonists of the antioxidant response element (ARE) signaling pathway - cell viability counter screen (AID 743203; calls by dose curve; note: nearly all actives have a fitted effect of over 55% in size; note: potency is the fitted concentration of half-maximal effect)
In short: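 ARE-bla HepG2 cells were plated, rested 5 h at 37C/5% CO2, then exposed to compounds in DMSO for 16 h. Viability was read as CellTiter-Glo luminescence after 30 min at room temperature, in the same wells as the ARE screen.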

[7] = qHTS assay for small molecule activators of the heat shock response signaling pathway (AID 743210; active = well fitted activation curve with a large enough effect in the signal ratio in the repeat runs, with a control signal flat, not every such curve was filed as active; the % refers to the signal ratio;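 note: HeLa cells with beta-lactamase reporter driven by heat shock elements; series mostly up to about 63 µM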)
In short: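 HeLa HSE-bla cells, overnight plating; cpd in DMSO 5 h, 37 C; LiveBLAzer B/G FRET substrate 2.5 h RT; fluorescence intensity read.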

[8] = qHTS assay to identify small molecule that activate the aryl hydrocarbon receptor (AhR) signaling pathway - cell viability counter screen (AID 743086); note: nearly all actives have a fitted effect of over 45% in size; note: potency is the fitted concentration of half-maximal effect
In short: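 Cytotoxicity counter screen: CellTiter-Fluor signal (30 min, 37 C) in 4000 HepG2 cells/well carrying the DRE-luciferase reporter, following 24 h compound exposure at 37 C.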

[9] = target: Peroxisome proliferator-activated receptor gamma (Homo sapiens) (UniProt P37231); assay: qHTS assay to identify small molecule antagonists of the peroxisome proliferator-activated receptor gamma (PPARg) signaling pathway (AID 743191; calls by dose curve; note: nearly all actives have a fitted effect of over 30% in size; note: potency is the fitted concentration of half-maximal effect)
In short: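 Beta-lactamase reporter under UAS control in HEK293H PPARg-bla cells; compound treatment 17 h at 37C. Read-out: fluorescence intensity after 1 h room-temperature incubation with LiveBLAzer B/G FRET substrate.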

[10] = qHTS assay for small molecule agonists of the antioxidant response element (ARE) signaling pathway (AID 743202; active = well fitted activation curve with a large enough effect in the signal ratio in the repeat runs, not every such curve was filed as active; the % refers to the signal ratio; note: potency is the fitted concentration of half-maximal effect)
In short: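 Quantitative high-throughput format in HepG2 cells bearing an integrated ARE-beta-lactamase reporter. Compound exposure lasted 16 h at 37 C, and fluorescence was read 2 h after adding LiveBLAzer B/G substrate at room temperature.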

Measured: Potency

Chain of Peroxisome proliferator-activated receptor gamma (Homo sapiens) (P37231 whole entry, looked up): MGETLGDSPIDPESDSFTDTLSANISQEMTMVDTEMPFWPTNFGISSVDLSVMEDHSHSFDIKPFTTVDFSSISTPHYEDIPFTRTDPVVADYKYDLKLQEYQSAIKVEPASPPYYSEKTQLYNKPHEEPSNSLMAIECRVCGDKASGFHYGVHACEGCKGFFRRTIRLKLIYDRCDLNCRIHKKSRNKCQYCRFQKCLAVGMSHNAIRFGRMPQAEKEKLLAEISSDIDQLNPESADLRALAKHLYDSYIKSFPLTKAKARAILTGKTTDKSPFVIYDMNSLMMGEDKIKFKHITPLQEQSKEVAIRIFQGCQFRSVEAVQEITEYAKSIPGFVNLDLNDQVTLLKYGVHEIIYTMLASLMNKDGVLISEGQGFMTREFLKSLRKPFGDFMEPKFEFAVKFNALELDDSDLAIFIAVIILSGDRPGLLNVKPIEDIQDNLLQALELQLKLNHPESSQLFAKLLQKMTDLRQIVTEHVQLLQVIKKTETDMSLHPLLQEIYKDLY
Chain of Aryl hydrocarbon receptor (Homo sapiens) (P35869 whole entry, looked up): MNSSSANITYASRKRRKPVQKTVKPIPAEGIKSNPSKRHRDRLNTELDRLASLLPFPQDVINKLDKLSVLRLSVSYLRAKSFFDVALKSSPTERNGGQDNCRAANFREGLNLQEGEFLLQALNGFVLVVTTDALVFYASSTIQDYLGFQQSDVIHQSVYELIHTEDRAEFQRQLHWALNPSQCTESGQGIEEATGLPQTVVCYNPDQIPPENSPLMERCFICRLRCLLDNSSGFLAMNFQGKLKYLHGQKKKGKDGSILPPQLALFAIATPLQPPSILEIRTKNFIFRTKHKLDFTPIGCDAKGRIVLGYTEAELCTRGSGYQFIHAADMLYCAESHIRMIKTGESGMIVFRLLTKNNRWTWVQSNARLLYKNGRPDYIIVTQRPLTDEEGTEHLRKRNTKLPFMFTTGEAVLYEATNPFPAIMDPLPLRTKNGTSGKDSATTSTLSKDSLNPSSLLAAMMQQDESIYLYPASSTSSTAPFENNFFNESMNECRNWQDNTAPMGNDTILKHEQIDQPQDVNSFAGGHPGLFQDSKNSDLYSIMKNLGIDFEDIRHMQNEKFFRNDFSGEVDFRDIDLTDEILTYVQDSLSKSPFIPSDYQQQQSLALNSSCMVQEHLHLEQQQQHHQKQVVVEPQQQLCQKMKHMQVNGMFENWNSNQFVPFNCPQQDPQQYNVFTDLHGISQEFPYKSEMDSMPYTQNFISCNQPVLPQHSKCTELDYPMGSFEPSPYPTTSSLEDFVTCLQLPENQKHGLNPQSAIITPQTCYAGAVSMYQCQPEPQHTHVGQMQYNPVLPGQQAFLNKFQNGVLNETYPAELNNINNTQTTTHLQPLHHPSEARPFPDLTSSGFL

CCCCCCCCCCCCOCCOCCOCCOCCOCCOCCOCCOCCOCCO
inactive: [1]
active: [2] 29.8 µM

CCCC(=O)OCCc1ccccc1
inactive: [1] | [3] | [4] | [5] | [6] | [7]

CN(C)Cc1cc(C(C)(C)C)c(O)c(C(C)(C)C)c1
active: [10] 27.3 µM
not listed: [2] | [3] | [5]
inactive: all other assays above

c1ccsc1
not listed: [1] | [2] | [10]
inactive: all other assays above

Cc1cc(C)c(/C=C2\C(=O)Nc3ccccc32)[nH]1
inactive: [1] | [8] | [4] | [6] | [2] | [7]

Sc1nc2ccccc2s1
inactive: [1] | [8] | [5] | [10] | [6] | [2]

O=c1[nH]c2ccccc2n1CCCN1CCN(C(c2ccccc2)c2ccccc2)CC1
active: [8] 26.6 µM | [6] 29.8 µM
inactive: [1] | [5]

COc1cc(/C=C/c2ccccc2)oc(=O)c1
inactive: [1] | [9] | [6] | [7]

CN1CCN(Cc2cc(-c3ccc4[nH]c(=O)oc4c3)co2)[C@@H](c2ccc(F)cc2)C1
active: [8] 52.4 µM
inactive: [3] | [5] | [6] | [2]

COc1ccc2cc1Oc1ccc(cc1)C[C@H]1c3c(cc4c(c3Oc3cc5c(cc3OC)CCN(C)[C@@H]5C2)OCO4)CCN1C
inactive: [1] | [3] | [4] | [2] | [7]
active: [6] 29.8 µM

CC(CO)Oc1ccccc1 (configuration not stated)
not listed: [1]
inactive: all other assays above

CCc1oc2ccccc2c1C(=O)c1cc(I)c(O)c(I)c1
active: [4] 0.952 µM | [5] 13.3 µM | [6] 26.6 µM
inactive: [1] | [8] | [9] | [2]

CCn1c2ccccc2c2cc([N+](=O)[O-])ccc21
inactive: [1] | [8] | [5] | [10] | [6] | [2]

Clc1nnc(Cl)c2ccccc12
inactive: [1] | [8] | [4] | [5] | [6]

C=CCCC(=O)/C=C/C1C(C)=CCCC1(C)C (configuration not stated)
not listed: [1]
inactive: all other assays above

COC(=O)C1=C(C)NC(C)=C(C(=O)OCCN2CCN(C(c3ccccc3)c3ccccc3)CC2)C1c1cccc([N+](=O)[O-])c1 (configuration not stated)
inactive: [1] | [3] | [5] | [2]
active: [9] 9.44 µM

S=c1nccc[nH]1
inactive: [1] | [3] | [4] | [5] | [6] | [7]

CCCCCCCCCCCCOC(=O)c1ccc(O)cc1
inactive: [3] | [8] | [4]
active: [6] 61.6 µM

O=C(O)c1cc(N=Nc2ccc([N+](=O)[O-])cc2)ccc1O
inactive: [6] | [2] | [7]
active: [1] 26.8 µM | [3] 3.37 µM | [10] 60 µM

c1cnccn1
not listed: [3] | [5]
inactive: all other assays above

CCC(=O)OC(=O)CC
not listed: [8] | [9] | [10]
inactive: all other assays above

Oc1cc(Cl)cc(Cl)c1Cl
active: [10] 62.6 µM
not listed: [3] | [5] | [9]
inactive: all other assays above

Nc1nc2c(ncn2COCCO)c(=O)[nH]1
not listed: [4] | [8] | [9]
inactive: all other assays above

COc1cc2nc(N3CCN(C(=O)c4ccco4)CC3)nc(N)c2cc1OC
inactive: [4] | [9] | [5] | [6] | [7]

CN(C)[C@@H](CCOc1cccc2ccccc12)c1ccccc1
inactive: [2]

CN1CCC[C@@H]1CCO[C@](C)(c1ccccc1)c1ccc(Cl)cc1
inactive: [3] | [2] | [7]
active: [6] 29.8 µM

C#C[C@]1(OC(C)=O)CC[C@H]2[C@@H]3CCC4=C/C(=N/O)CC[C@@H]4[C@H]3CC[C@@]21CC
active: [6] 29.8 µM
inactive: [3] | [8]

COc1ccc2c(c1)c(CC(=O)OC/C=C(\C)CC/C=C(\C)CCC=C(C)C)c(C)n2C(=O)c1ccc(Cl)cc1
inactive: [5] | [6]

c1ccc(C(O[C@@H]2CCCN(CCc3ccc4c(c3)OCO4)C2)c2ccccc2)cc1
active: [6] 61.1 µM
inactive: [5]

O=S(=O)(O)c1ccc(Nc2nc(Nc3ccc(/C=C/c4ccc(Nc5nc(Nc6ccc(S(=O)(=O)O)cc6)nc(N(CCO)CCO)n5)cc4S(=O)(=O)O)c(S(=O)(=O)O)c3)nc(N(CCO)CCO)n2)cc1
inactive: [3] | [6] | [2]

CCC(=O)C(=O)CC
inactive: [8] | [2] | [7]

Cc1ccc(O)c(O)c1
active: [3] 29.8 µM
inactive: [5] | [6]

COc1cccc(OC)c1C(=O)O
inactive: [10] | [6] | [2] | [7]

Fc1ccc(C(c2ccc(F)cc2)N2CCNCC2)cc1
active: [6] 16.8 µM | [2] 15 µM

CCOC(=O)c1ccc(C2CCC(NC[C@H](O)COc3ccc(O)c(NS(C)(=O)=O)c3)CC2)cc1 (some centres not stated)
active: [6] 50.2 µM
inactive: [3] | [9] | [2] | [7]

CC(C)=CCC1=C(O)c2ccccc2C(=O)C1=O
active: [3] 54.2 µM | [9] 0.772 µM
inactive: [5] | [6] | [2] | [7]

CC/C=C\CCCCCO
inactive: [8] | [5] | [10] | [6] | [2] | [7]

Cc1c(N)cccc1C(F)(F)F
inactive: [9] | [5] | [10] | [6] | [2] | [7]

Cc1cc(-n2nc3ccc(Cl)cc3n2)c(O)c(C(C)(C)C)c1
inactive: [8] | [5] | [10] | [6] | [2] | [7]

O=c1c(O)c(-c2ccc(O)cc2O)oc2cc(O)cc(O)c12
inactive: [3] | [4] | [5] | [6] | [2]

CC(C)(C)c1csc(-c2cc3cc(OCc4ccccc4CC(=O)O)ccc3o2)n1
active: [4] 0.776 µM | [10] 4.86 µM
inactive: [3]

CCCCCCC1CCCC(=O)O1 (configuration not stated)
inactive: [8] | [5] | [10] | [6] | [2] | [7]

CC(C)=CCNc1ncnc2c1ncn2[C@@H]1O[C@H](CO)[C@@H](O)[C@H]1O
active: [5] 9.44 µM | [6] 5.96 µM | [2] 13.3 µM
inactive: [7]

CCN(CC)C(=O)c1cc(S(=O)(=O)Cc2ccccc2)c(N2CCC(c3ccccc3)CC2)cc1N(CC)CCN(C)C
active: [8] 23.7 µM | [6] 21.4 µM
inactive: [3] | [7]

CCCc1ccc(OCC(=O)N2CCN(C(=O)COc3ccc(CCC)cc3OC)CC2)c(OC)c1
inactive: [6] | [2] | [7]
active: [10] 29.8 µM

O=C1NC(=O)[C@@H]2CC=CC[C@H]12
inactive: [5] | [6] | [2] | [7]

CCC(C)[O-].CCC(C)[O-].CCOC(=O)/C=C(/C)[O-].[Al+3]
inactive: [8] | [5] | [6] | [2] | [7]

CNC(=O)c1ccccc1Sc1ccc2c(/C=C/c3ccccn3)n[nH]c2c1
active: [3] 3.76 µM
inactive: [8] | [6] | [2] | [7]

C#Cc1ccc(-c2ccccc2F)cc1
inactive: [9] | [5] | [10] | [6] | [2] | [7]

OCCN1CCN(CCCN2c3ccccc3Sc3ccc(C(F)(F)F)cc32)CC1
active: [6] 29.8 µM
inactive: [3] | [2] | [7]

[Cu+]
inactive: [8] | [5] | [6] | [2]

CN(C)CCN1CCN(c2cccc(Cl)c2)C1=O
inactive: [5] | [10] | [6] | [2] | [7]

Cc1ccc(O)c(N)c1
inactive: [6] | [2]
active: [3] 34.4 µM

O=c1oc2cc(O)ccc2c2oc3cc(O)ccc3c12
active: [10] 20.8 µM
inactive: [8] | [5] | [6] | [2]

Cc1cccc(C)c1NC(=O)c1ccc(N)cc1
inactive: [9] | [5] | [10] | [6] | [2] | [7]

CC[C@H](C)COC(=O)/C=C/c1ccc(N=Cc2ccc(OC)cc2)cc1
inactive: [3] | [4] | [5] | [6] | [2] | [7]

Nc1ccc(NCCO)c([N+](=O)[O-])c1
active: [3] 15.4 µM
not listed: [1] | [8] | [10]
inactive: all other assays above

O=S(=O)(O)c1ccccc1/C=C/c1ccc(-c2ccc(/C=C/c3ccccc3S(=O)(=O)O)cc2)cc1
inactive: [3] | [5] | [6]

CCCC(=O)OCOC(=O)C1=C(C)NC(C)=C(C(=O)OC)C1c1cccc(Cl)c1Cl (configuration not stated)
inactive: [9] | [5] | [6] | [2] | [7]

CN(C)C(=O)COC(=O)Cc1ccc(OC(=O)c2ccc(N=C(N)N)cc2)cc1
inactive: [8] | [10] | [6] | [2] | [7]

Cc1nc(-c2ccc(Cl)cc2)oc1COC(C)(C)C(=O)O
inactive: [5] | [10] | [6] | [7]

O=C(O)Cc1ccc2c(c1)C(=O)c1ccccc1CO2
inactive: [5] | [6] | [2] | [7]
